Our source for the binding signal values is PMC9911399, “Two distinct binding modes provide the RNA-binding protein RbFox with extraordinary sequence specificity”.

Residue numbers refer to the chain shown, from its start. Over roughly 16,000 sequences, “ka relative to ugcaugu” has its median near 0.096; the highest 2% begin near 0.35. Many of the other results were omitted from the sample, so the highest values are more common in it than they were.

Sequences and labels used below:
T1: RBFOX1 RRM RbFoxmut (Fox-RRM*) (Homo sapiens, UniProt Q9NWB1 109-208, R118D;E147R;N151S;E152T)
T1 sequence: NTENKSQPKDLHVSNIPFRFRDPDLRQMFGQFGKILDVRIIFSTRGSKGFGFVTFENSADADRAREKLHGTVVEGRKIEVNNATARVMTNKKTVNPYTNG

B1: UAAUUGU (DNA:RNA)
RNA: GGGAGACCGGAAUUCAGAUUGUCCUAAUUGUUUAAAUCCCGUCGUAGCCACCA
DNA 1: CAATCTGAATTCCGGTCTCCC
DNA 2: TGGTGGCTACGACGGGATT
B2: GGCUGUC (DNA:RNA)
RNA: B1 RNA with U25G, A26G, A27C, U29G, G30U, U31C
DNA 1: CAATCTGAATTCCGGTCTCCC
DNA 2: TGGTGGCTACGACGGGATT
B3: AUUCUUA (DNA:RNA)
RNA: B1 RNA with U25A, A26U, A27U, U28C, G30U, U31A
DNA 1: CAATCTGAATTCCGGTCTCCC
DNA 2: TGGTGGCTACGACGGGATT
B4: UGCCAUC (DNA:RNA)
RNA: B1 RNA with A26G, A27C, U28C, U29A, G30U, U31C
DNA 1: CAATCTGAATTCCGGTCTCCC
DNA 2: TGGTGGCTACGACGGGATT
B5: UGCAUGU (DNA:RNA)
RNA: B1 RNA with A26G, A27C, U28A
DNA 1: CAATCTGAATTCCGGTCTCCC
DNA 2: TGGTGGCTACGACGGGATT
B6: UGCAUUU (DNA:RNA)
RNA: B1 RNA with A26G, A27C, U28A, G30U
DNA 1: CAATCTGAATTCCGGTCTCCC
DNA 2: TGGTGGCTACGACGGGATT
B7: CUGCAUG (DNA:RNA)
RNA: GGGAGACCGGAAUUCAGAUUGUCCCUGCAUGUUAAAUCCCGUCGUAGCCACCA
DNA 1: CAATCTGAATTCCGGTCTCCC
DNA 2: TGGTGGCTACGACGGGATT
B8: CCCUGCA (DNA:RNA)
RNA: B7 RNA with U26C, G27C, C28U, A29G, U30C, G31A
DNA 1: CAATCTGAATTCCGGTCTCCC
DNA 2: TGGTGGCTACGACGGGATT
B9: UGCAUAU (DNA:RNA)
RNA: B1 RNA with A26G, A27C, U28A, G30A
DNA 1: CAATCTGAATTCCGGTCTCCC
DNA 2: TGGTGGCTACGACGGGATT
B10: UGCCAUG (DNA:RNA)
RNA: B7 RNA with C25U, U26G, G27C
DNA 1: CAATCTGAATTCCGGTCTCCC
DNA 2: TGGTGGCTACGACGGGATT
B11: UGCCAUA (DNA:RNA)
RNA: B7 RNA with C25U, U26G, G27C, G31A
DNA 1: CAATCTGAATTCCGGTCTCCC
DNA 2: TGGTGGCTACGACGGGATT
B12: CUGCAUA (DNA:RNA)
RNA: B7 RNA with G31A
DNA 1: CAATCTGAATTCCGGTCTCCC
DNA 2: TGGTGGCTACGACGGGATT
B13: CGCGCUA (DNA:RNA)
RNA: B7 RNA with U26G, G27C, C28G, A29C, G31A
DNA 1: CAATCTGAATTCCGGTCTCCC
DNA 2: TGGTGGCTACGACGGGATT
B14: AUACCAG (DNA:RNA)
RNA: B7 RNA with C25A, G27A, A29C, U30A
DNA 1: CAATCTGAATTCCGGTCTCCC
DNA 2: TGGTGGCTACGACGGGATT
B15: CCAGGGG (DNA:RNA)
RNA: B7 RNA with U26C, G27A, C28G, A29G, U30G
DNA 1: CAATCTGAATTCCGGTCTCCC
DNA 2: TGGTGGCTACGACGGGATT
B16: CUUGUUU (DNA:RNA)
RNA: B7 RNA with G27U, C28G, A29U, G31U
DNA 1: CAATCTGAATTCCGGTCTCCC
DNA 2: TGGTGGCTACGACGGGATT
B17: ACGUAUC (DNA:RNA)
RNA: B7 RNA with C25A, U26C, C28U, G31C
DNA 1: CAATCTGAATTCCGGTCTCCC
DNA 2: TGGTGGCTACGACGGGATT
B18: AUAUGUA (DNA:RNA)
RNA: B7 RNA with C25A, G27A, C28U, A29G, G31A
DNA 1: CAATCTGAATTCCGGTCTCCC
DNA 2: TGGTGGCTACGACGGGATT
B19: AUGUAUC (DNA:RNA)
RNA: B7 RNA with C25A, C28U, G31C
DNA 1: CAATCTGAATTCCGGTCTCCC
DNA 2: TGGTGGCTACGACGGGATT
B20: AUGUAUG (DNA:RNA)
RNA: B7 RNA with C25A, C28U
DNA 1: CAATCTGAATTCCGGTCTCCC
DNA 2: TGGTGGCTACGACGGGATT
B21: AUGUAGA (DNA:RNA)
RNA: B7 RNA with C25A, C28U, U30G, G31A
DNA 1: CAATCTGAATTCCGGTCTCCC
DNA 2: TGGTGGCTACGACGGGATT
B22: AUGUAAA (DNA:RNA)
RNA: B7 RNA with C25A, C28U, U30A, G31A
DNA 1: CAATCTGAATTCCGGTCTCCC
DNA 2: TGGTGGCTACGACGGGATT
B23: UAUUAUG (DNA:RNA)
RNA: B7 RNA with C25U, U26A, G27U, C28U
DNA 1: CAATCTGAATTCCGGTCTCCC
DNA 2: TGGTGGCTACGACGGGATT
B24: UAAGUUC (DNA:RNA)
RNA: B1 RNA with U28G, G30U, U31C
DNA 1: CAATCTGAATTCCGGTCTCCC
DNA 2: TGGTGGCTACGACGGGATT
B25: GGAUAGG (DNA:RNA)
RNA: B1 RNA with U25G, A26G, U29A, U31G
DNA 1: CAATCTGAATTCCGGTCTCCC
DNA 2: TGGTGGCTACGACGGGATT
B26: UUGUAUU (DNA:RNA)
RNA: B7 RNA with C25U, C28U, G31U
DNA 1: CAATCTGAATTCCGGTCTCCC
DNA 2: TGGTGGCTACGACGGGATT
B27: CCCGAGU (DNA:RNA)
RNA: B7 RNA with U26C, G27C, C28G, U30G, G31U
DNA 1: CAATCTGAATTCCGGTCTCCC
DNA 2: TGGTGGCTACGACGGGATT
B28: UCAGAUC (DNA:RNA)
RNA: B7 RNA with C25U, U26C, G27A, C28G, G31C
DNA 1: CAATCTGAATTCCGGTCTCCC
DNA 2: TGGTGGCTACGACGGGATT
B29: UCGCAUC (DNA:RNA)
RNA: B7 RNA with C25U, U26C, G31C
DNA 1: CAATCTGAATTCCGGTCTCCC
DNA 2: TGGTGGCTACGACGGGATT
B30: UCGCAGA (DNA:RNA)
RNA: B7 RNA with C25U, U26C, U30G, G31A
DNA 1: CAATCTGAATTCCGGTCTCCC
DNA 2: TGGTGGCTACGACGGGATT
B31: UCGCAUA (DNA:RNA)
RNA: B7 RNA with C25U, U26C, G31A
DNA 1: CAATCTGAATTCCGGTCTCCC
DNA 2: TGGTGGCTACGACGGGATT
B32: UCGCAUG (DNA:RNA)
RNA: B7 RNA with C25U, U26C
DNA 1: CAATCTGAATTCCGGTCTCCC
DNA 2: TGGTGGCTACGACGGGATT
B33: UCGCGCA (DNA:RNA)
RNA: B7 RNA with C25U, U26C, A29G, U30C, G31A
DNA 1: CAATCTGAATTCCGGTCTCCC
DNA 2: TGGTGGCTACGACGGGATT

This assay deals with T1, RBFOX1 RRM RbFoxmut (Fox-RRM*). The assay is described as follows: EMSA; HiTS-Eq, 1 nM pool, 10 min; buffer printed only for the single-RNA assays: 10 mM Tris pH 7.5, 150 mM NaCl, 3.4 mM EDTA, 0.001% NP-40, 30 C. The following applies: tags: His6 N-terminal (pET28a); label: 5' 32P. The essentials: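 A pool of RNA with 7 randomized nucleotides, 5′-radiolabelled and with DNA-annealed flanks, was equilibrated at 1 nM for 10 min in 50 µL with purified RbFox RRM, wild type or mutant, across increasing protein concentrations. Free RNA was separated by 8% native PAGE, excised, reverse-transcribed, barcoded by PCR and sequenced. Relative association constants were obtained from read-count changes of each RNA species versus the control reaction and normalised to the cognate motif.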
For B1, the binding signal was 0.0755 KA relative to UGCAUGU.
Under B2 stands 0.211 KA relative to UGCAUGU.
The same measure for B3: 0.13 KA relative to UGCAUGU; for B4: 0.208 KA relative to UGCAUGU.
The same measure for B5: 1 KA relative to UGCAUGU; for B6: 0.137 KA relative to UGCAUGU.
Take B7: the binding signal was 1.34 KA relative to UGCAUGU.
Turning to B8, the binding signal was 0.186 KA relative to UGCAUGU.
The same measure for B9: 0.178 KA relative to UGCAUGU.
The same measure for B10: 0.509 KA relative to UGCAUGU; for B11: 0.122 KA relative to UGCAUGU; for B12: 0.144 KA relative to UGCAUGU.
Under B13 stands 0.103 KA relative to UGCAUGU.
For the molecule B14, the binding signal was 0.122 KA relative to UGCAUGU.
The same measure for B15: 0.0555 KA relative to UGCAUGU; for B16: 0.0932 KA relative to UGCAUGU.
Under B17 stands 0.185 KA relative to UGCAUGU; under B18, 0.261 KA relative to UGCAUGU; under B19, 0.407 KA relative to UGCAUGU.
The same measure for B20: 1.19 KA relative to UGCAUGU.
On to B21, for which the binding signal is 0.152 KA relative to UGCAUGU.
The same measure for B22: 0.169 KA relative to UGCAUGU; for B23: 0.158 KA relative to UGCAUGU.
Under B24 stands 0.0634 KA relative to UGCAUGU.
On to B25, for which the binding signal was 0.0913 KA relative to UGCAUGU.
In the case of B26, the binding signal was 0.171 KA relative to UGCAUGU.
The same measure for B27: 0.094 KA relative to UGCAUGU.
Under B28 stands 0.0785 KA relative to UGCAUGU; under B29, 0.597 KA relative to UGCAUGU.
Under B30 stands 0.0842 KA relative to UGCAUGU; under B31, 0.125 KA relative to UGCAUGU; under B32, 1.06 KA relative to UGCAUGU.
In the case of B33, the binding signal is 0.104 KA relative to UGCAUGU.
